Test results published in PubChem BioAssay (NCATS).
Records with an inconclusive call do not appear. Entries that show only a call come without a potency. A number with no mark means an inactive call. The source made the active and inactive calls. Unless noted, calls follow the shape of the dose curve; as a rule, active = well fitted curve in the direction sought with a large enough effect; inconclusive = small, poorly fitted or top-dose-only effect, or another doubt; inactive = no such curve, though single readings can be large; an effect the other way counts as inactive or inconclusive.

How the values were obtained:
[1] = Cell Viability - Jurkat (AID 426;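 active = dose-dependent loss of cell ATP signal giving a full or clear fitted curve, ranked by lower potency value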; also: potency is read from the fitted curve at half-maximal effect); conditions: qHTS
In short: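 Jurkat (clone E6-1, human T-cell leukemia) cells, 5000/well in complete medium, were exposed to compound for 40 hr at 37 °C. Viability was read as intracellular ATP by CellTiter-Glo luminescence; AC50 came from Hill fits of concentration-response data.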

[2] = Cell Viability - LYMP2-001 (AID 921); conditions: LYMP2-001 lymphoblastoid cell viability; series mostly up to 92.2 µM; also: nearly all actives have a fitted effect of over 70% in size; also: potency is read from the fitted curve at half-maximal effect
In short: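 CellTiter-Glo luminescence (intracellular ATP) after 24 hr compound exposure at 37 C, 2500 lymphoblastoid cells/well in complete medium. AC50 fitted with standard Hill equation; tetraoctylammonium bromide positive control.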

[3] = MultiTox-Fluor Cytotoxicity Assay - LYMP1-002 - Dead Cells (AID 960); conditions: LYMP1-002 lymphoblastoid cells, dead-cell protease fluorescence; series mostly up to 46.1 µM; also: nearly all actives have a fitted effect of over 60% in size
In short: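 Human lymphoblastoid cells (LYMP1-002), 2500/well in complete medium, were exposed to compounds for 16 hr at 37 C. Dead-cell protease activity was read as bis-AAF-R110 fluorescence (Ex/Em 485/520), normalized to DMSO and 15 uM tetraoctylammonium bromide; AC50 from Hill fits.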

[4] = Cell Viability - LYMP1-003 - Assay at 40 hr (AID 964); conditions: LYMP1-003 lymphoblastoid viability; series mostly up to 92.2 µM; also: nearly all actives have a fitted effect of over 60% in size
In short: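 Human lymphoblastoid LYMP1-003 cells, 2500/well in complete medium, rested 5 hr at 37 C, then exposed to compounds for 40 hr at 37 C. Viability read as intracellular ATP by CellTiter-Glo luminescence; AC50 from Hill fits of concentration-response data.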

[5] = Cell Viability - LYMP2-003 (AID 965); conditions: LYMP2-003 lymphoblastoid cell viability; series mostly up to 92.2 µM;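 also: cells exposed to compounds for 24 h before reading; nearly all actives have a fitted effect of over 50% in size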; also: potency is read from the fitted curve at half-maximal effect
In short: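 CellTiter-Glo luminescence (cellular ATP) after 24 h compound exposure at 37 C in complete medium; 2500 cells/well, 5 h settling beforehand. Concentration-response fitted to standard Hill equation for AC50. Tetraoctylammonium bromide served as positive control.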

[6] = Cell Viability - LYMP2-005 (AID 967); conditions: LYMP2-005 lymphoblastoid cell viability; series mostly up to 92.2 µM; also: potency is read from the fitted curve at half-maximal effect
In short: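 Steps: seed 2500 LYMP2-005 cells/well, incubate 5 h at 37 C, add compound, incubate 24 h at 37 C, add CellTiter-Glo, wait 30 min at RT, read luminescence. Concentration-response data fitted to Hill equation for AC50.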

[7] = Cell Viability - LYMP2-011 (AID 969); conditions: LYMP2-011 lymphoblastoid cells viability; series mostly up to 92.2 µM; also: nearly all actives have a fitted effect of over 60% in size
In short: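 Human lymphoblastoid cells (2500/well) were plated in complete medium, preincubated 5 hr at 37 C, then exposed to compounds for 24 hr at 37 C. Intracellular ATP was read by CellTiter-Glo luminescence, and AC50 came from Hill-equation concentration-response fits.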

[8] = Cell Viability - LYMP2-013 (AID 970); conditions: LYMP2-013 lymphoblastoid cells viability; series mostly up to 92.2 µM; also: nearly all actives have a fitted effect of over 55% in size
In short: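 Human lymphoblastoid cells, 2500/well, were preincubated 5 hr at 37 C, then treated with compounds for 24 hr at 37 C in complete medium. Intracellular ATP was read by CellTiter-Glo luminescence; AC50 from Hill-equation fits of concentration-response data.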

[9] = Cell Viability - LYMP2-017 (AID 972); conditions: LYMP2-017 lymphoblastoid cell viability; series mostly up to 92.2 µM; also: nearly all actives have a fitted effect of over 55% in size; also: potency is read from the fitted curve at half-maximal effect
In short: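 Human lymphoblastoid cells (2500/well) were seeded in complete medium, held 5 hr at 37 C, then exposed to compounds for 24 hr at 37 C. Intracellular ATP was read by CellTiter-Glo luminescence after 30 min at room temperature, with AC50 values from Hill-equation fits.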

[10] = Cell Viability - LYMP2-019 (AID 973); conditions: LYMP2-019 lymphoblastoid cell line viability; series mostly up to 92.2 µM; also: nearly all actives have a fitted effect of over 55% in size
In short: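 Human lymphoblastoid cells were seeded at 2500 cells/well, preincubated 5 hr at 37 C, then exposed to compounds for 24 hr at 37 C in complete medium. Intracellular ATP was measured by CellTiter-Glo luminescence; AC50 from Hill fits.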

[11] = Cell Viability - LYMP2-021 (AID 974); conditions: LYMP2-021 lymphoblastoid cells viability; series mostly up to 92.2 µM;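 also: compound exposure lasts 24 hours at 37 °C; nearly all actives have a fitted effect of over 55% in size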; also: potency is read from the fitted curve at half-maximal effect
In short: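 Human lymphoblastoid cells (2500/well) were preincubated 5 hr at 37 C, then exposed to compounds for 24 hr at 37 C in complete medium. Intracellular ATP was read by CellTiter-Glo luminescence; AC50 came from Hill-equation fits of concentration-response data.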

[12] = Cell Viability - LYMP2-023 (AID 975); conditions: LYMP2-023 lymphoblastoid cell viability; series mostly up to 92.2 µM
In short: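 Human lymphoblastoid cells (2500/well) were preincubated 5 hr at 37 C, then exposed to compounds for 24 hr at 37 C in complete medium. Cellular ATP was read by CellTiter-Glo luminescence, and AC50 came from Hill-equation fits.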

[13] = Cell Viability - LYMP2-010 (AID 981); conditions: LYMP2-010 lymphoblastoid cell viability, qHTS; series mostly up to 92.2 µM; also: nearly all actives have a fitted effect of over 55% in size; also: potency is read from the fitted curve at half-maximal effect
In short: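 Human lymphoblastoid LYMP2-010 cells (2500/well) were preincubated 5 hr at 37 C, then exposed to compounds for 24 hr at 37 C in complete medium. Intracellular ATP was measured by CellTiter-Glo luminescence after 30 min at room temperature; AC50 from Hill-fitted concentration-response.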

[14] = Cell Viability - LYMP2-014 (AID 983); conditions: LYMP2-014 lymphoblastoid cells, viability qHTS; series mostly up to 92.2 µM; also: nearly all actives have a fitted effect of over 50% in size
In short: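 Human lymphoblastoid cells (2500/well) were pre-incubated 5 hr at 37 C, then exposed to compounds in complete medium for 24 hr at 37 C. Intracellular ATP was read by CellTiter-Glo luminescence after 30 min at room temperature; AC50 from Hill fits.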

[15] = Cell Viability - LYMP2-016 (AID 984); conditions: LYMP2-016 lymphoblastoid cell viability, qHTS; series mostly up to 92.2 µM; also: nearly all actives have a fitted effect of over 55% in size
In short: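 qHTS, 1536-well: 2500 LYMP2-016 cells/well, 5 hr 37 C, compound added, 24 hr 37 C, CellTiter-Glo 30 min RT, luminescence. Tetraoctylammonium bromide positive control. AC50 via Hill fit.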

[16] = Cell Viability - LYMP2-020 (AID 986); conditions: series mostly up to 92.2 µM; also: nearly all actives have a fitted effect of over 55% in size
In short: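 Human lymphoblastoid cells, 2500/well, were pre-incubated 5 hr at 37 C, then exposed to compounds for 24 hr at 37 C in complete medium. Intracellular ATP was read by CellTiter-Glo luminescence, and AC50 was derived by Hill fitting of concentration-response data.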

[17] = Cell Viability - LYMP2-022 (AID 987); conditions: LYMP2-022 lymphoblastoid cell viability; series mostly up to 92.2 µM; also: nearly all actives have a fitted effect of over 55% in size; also: potency is read from the fitted curve at half-maximal effect
In short: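 Human lymphoblastoid cells, 2500/well, preincubated 5 hr at 37 C, then exposed to compounds over a concentration range for 24 hr at 37 C in complete medium. Viability read as intracellular ATP by CellTiter-Glo luminescence after 30 min at room temperature; AC50 from Hill fits.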

[18] = Cell Viability - LYMP2-024 (AID 988); conditions: LYMP2-024 lymphoblastoid cell viability; series mostly up to 92.2 µM; also: nearly all actives have a fitted effect of over 60% in size; also: potency is read from the fitted curve at half-maximal effect
In short: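 Human lymphoblastoid cells (2500/well) in complete medium were preincubated 5 hr at 37 C, then exposed to compounds for 24 hr at 37 C. Intracellular ATP was read by CellTiter-Glo luminescence; AC50 from Hill-equation fits of concentration-response data.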

[19] = qHTS assay for small molecule disruptors of the mitochondrial membrane potential - 1 hr assay (AID 651754; calls by dose curve; also: nearly all actives have a fitted effect of over 35% in size); conditions: series mostly up to 92.2 µM
In short: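 HepG2 cells, attached overnight at 37C, were exposed to compound or DMSO vehicle for 1 hr at 37C, 5% CO2, then stained with Mito-MPS dye for 30 min. Red aggregate versus green monomer fluorescence reports membrane potential.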

[20] = biological target: Tumor necrosis factor (Homo sapiens) (UniProt P01375); assay: qHTS assay to identify small molecules that stimulate Tumor Necrosis Factor-alpha (TNF-alpha) secretion (AID 651757; active = well fitted curve in the direction sought with a large enough effect in the signal ratio; the % refers to the signal ratio); conditions: Human cells, HTRF 665/615 ratio; series mostly up to 92.2 µM
In short: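 THP-1 cells were exposed to compounds for 17 hrs at 37 C, after which secreted TNF-alpha was measured by homogeneous HTRF (TR-FRET) using cryptate- and XL665-labeled anti-TNF-alpha antibodies, read after 3 hr at room temperature.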

Tumor necrosis factor (Homo sapiens), sequence (P01375 whole entry, looked up): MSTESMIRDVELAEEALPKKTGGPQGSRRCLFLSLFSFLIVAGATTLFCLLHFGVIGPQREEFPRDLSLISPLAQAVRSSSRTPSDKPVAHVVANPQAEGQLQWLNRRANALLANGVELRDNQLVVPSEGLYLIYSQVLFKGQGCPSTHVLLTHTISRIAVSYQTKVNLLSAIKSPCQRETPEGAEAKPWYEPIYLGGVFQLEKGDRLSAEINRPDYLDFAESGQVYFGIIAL

SMILES | Potency [1] | Potency [2] | Potency [3] | Potency [4] | Potency [5] | Potency [6] | Potency [7] | Potency [8] | Potency [9] | Potency [10] | Potency [11] | Potency [12] | Potency [13] | Potency [14] | Potency [15] | Potency [16] | Potency [17] | Potency [18] | Potency [19] | outcome [20]
O=C(Cl)C(Cl)(Cl)Cl | > 92 µM | inactive | inactive | inactive | inactive | inactive | inactive | inactive | inactive | inactive | inactive | inactive | inactive | inactive | inactive | inactive | inactive | inactive | inactive | inactive
Cc1ccc([N+](=O)[O-])cc1C | > 92 µM | inactive | inactive | inactive | inactive | inactive | inactive | inactive | inactive | inactive | inactive | inactive | inactive | inactive | inactive | inactive | inactive | inactive | inactive | inactive
CC(C)(OO)c1ccccc1 | 28.3 µM (active) | 39.8 µM (active) | inactive | inactive | 50.1 µM (active) | 39.8 µM (active) | – | – | 50.1 µM (active) | – | 50.1 µM (active) | – | 25.1 µM (active) | inactive | inactive | inactive | 39.8 µM (active) | 31.6 µM (active) | inactive | inactive
CC(Cl)Cl | > 92 µM | inactive | inactive | inactive | inactive | inactive | inactive | inactive | inactive | inactive | inactive | inactive | inactive | inactive | inactive | inactive | inactive | inactive | inactive | inactive
C=CC(N)=O | > 92 µM | inactive | inactive | inactive | inactive | inactive | inactive | inactive | inactive | inactive | inactive | inactive | inactive | inactive | inactive | inactive | inactive | inactive | inactive | inactive
CCSC(=O)Cl | > 92 µM | inactive | inactive | inactive | inactive | inactive | inactive | inactive | inactive | inactive | inactive | inactive | inactive | inactive | inactive | inactive | inactive | inactive | inactive | inactive
ClC(Cl)=C(Cl)C(Cl)=C(Cl)Cl | > 92 µM | – | inactive | inactive | inactive | inactive | inactive | inactive | – | inactive | – | inactive | – | inactive | – | – | – | – | inactive | inactive
BrCCBr | > 92 µM | inactive | inactive | inactive | inactive | inactive | inactive | inactive | inactive | inactive | inactive | inactive | inactive | inactive | inactive | inactive | inactive | inactive | inactive | inactive
